# An excerpt weighted towards active compounds, which were near 1.5% of everything screened.
# Measles CPE = protection of cells from measles virus; hit rate 1.5% among 140,000; protection (pct of control), % at 4 µM; Measles virus-infected cells, CPE protection, absorbance; in the data active = protection mostly above about 24%, no sharp cut-off; inactive = mostly below about 26%
# cytoskel mod = alters cytoskeleton assembly in HUVEC cells | HUVEC TNFa F-actin phalloidin imaging, high content | inhibition, % at 2 µM | hit rate 0.18% among 91,000 | AID 836;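 active = inhibition above the batch mean plus 3 SD and confirmed as a hit by visual image inspection, cut at about 30% in these data, passing the limit was not always enough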
# Active calls of the source: *; . = not tested or not shown.
SMILES,Measles CPE,cytoskel mod
CCCN(CC(=O)Nc1ccccc1C)C(=O)/C=C/c1cccs1,22.9,.
COCCn1c(=S)[nH]c2cc(C(=O)N3CCc4ccccc43)ccc2c1=O,59.1*,10.6
Cc1ccc(-c2nc(N)sc2CC(=O)OCC(=O)NCC2CCCO2)cc1 (stereo unspecified),9.4,.
Cc1ccc(NCC(=O)Nc2cccc(S(=O)(=O)N(C)C)c2)c(Cl)c1,3.3,.
Cc1ccc2occ(/C=N/NC(N)=S)c(=O)c2c1,29.7*,.
Cc1cc(SC(C)C(=O)Nc2ncc(Cl)cc2Cl)nc2ccccc12 (stereo unspecified),26.3*,.
C=CCn1c(SCC(=O)N2CCOCC2)nc2sc3c(c2c1=O)CCCC3,8.1,.
CC(=O)c1ccc(NC(=O)c2ccc(S(=O)(=O)N3CCCC3)cc2)cc1,17.0,.
CCc1nc2ccccc2[nH]1,8.6,-8.2
COc1ccc(-c2[nH]c3ccccc3c2SCCNC(=O)c2ccccc2)cc1,32.4*,.
CC(=O)CSc1nc(C(F)(F)F)cc(=O)n1-c1ccccc1,1.9,.
COc1ccc(C(O)c2nccn2Cc2ccccc2)cc1 (stereo unspecified),3.2,14.4
CC(C)(C)OC(=O)N1CCC(C(=O)O)CC1,24.8,-10.9
CCN(CC)c1ccc2cc(C(N)=O)c(=O)oc2c1,5.8,21.4
CCOC(=O)c1c(C)c(C(=O)NC(C)COC)c(C)n1C (stereo unspecified),13.7,.
CCN(CC)S(=O)(=O)c1cccc(C(=O)N2CC(O)CC2C(=O)O)c1 (stereo unspecified),28.2*,-1.9
CCOC(=O)c1c(C)c(C(=O)O)n(C)c1C,34.4,76.3*
O=C(NCCC(=O)N1CCN(c2ncccn2)CC1)c1ccccc1,31.9*,.
O=C(CN1CCN(Cc2cccc(Cl)c2)C1=O)NCc1ccccn1,34.2*,2.7
COc1ccc(-c2nc(CSCC(=O)NCCC3=CCCCC3)c(C)o2)cc1OC,3.1,-24.4
CN(c1cccc(NC(=O)CN(c2cccc(Cl)c2)S(=O)(=O)c2ccccc2)c1)S(C)(=O)=O,19.4,.
COc1ccc(C(=O)Cn2c(C(=O)/C=C/c3ccccc3)nc3ccccc32)cc1,2.5,-13.3
CC(=O)NCCn1c(SCC(=O)NCCC(C)C)nc2ccccc2c1=O,60.5*,-8.0
O=C(COC(=O)c1cccc(S(=O)(=O)N2CCc3ccccc32)c1)Nc1ccc(Cl)cn1,35.4*,.
Cc1cc(C(=O)N/N=C/c2ccccc2Br)no1,10.9,10.9
SMILES,Measles CPE,cytoskel mod
CC1(C)Cc2c(c(-c3ccccc3)[nH]c(=O)c2C#N)CO1,13.2,19.5
CCCC(=O)Nc1ccc(NC(=O)c2ccco2)cn1,35.7,-16.4
Cc1cccc(C)c1NC(=S)N/N=C/c1ccc(OCCC(C)C)cc1,11.9,12.9
COc1ccc(NC(=O)C2C(=O)NC3(C)CC2c2ccccc2O3)cc1 (stereo unspecified),20.2,3.1
COc1cccc(NC(=O)COC(=O)c2nc3nccc(C)n3n2)c1,75.6*,12.1
O=C(CNC(=O)c1ccc2ccccc2c1)OCC(=O)N1CCN(S(=O)(=O)c2ccc3ccccc3c2)CC1,4.0,.
Cc1ccc(NC(=O)CC2S/C(=N/N=C/c3c[nH]c4ccccc34)NC2=O)cc1 (stereo unspecified),13.2,.
CCN(CC)S(=O)(=O)c1ccc(NC(=O)COC(=O)CCc2cc(OC)c(OC)c(OC)c2)cc1,7.0,.
O=c1[nH]c(CSc2nnc(-c3ccccc3)n2-c2ccccc2)nc2ccccc12,27.9*,.
O=C(CCCc1ccccc1)N1CCc2ccccc21,7.4,2.0
Cn1c(=O)c(=O)n(C)c2cc(S(=O)(=O)N3CCN(c4ccccc4F)CC3)ccc21,6.4,.
Clc1nc(-c2ccccc2)cc(-c2ccccc2)n1,25.9,.
Cc1ccc(S(=O)(=O)N2CCCCC2)cc1NC(=O)c1ccc2c(=O)n3c(nc2c1)CCCCC3,6.7,.
CNC(=S)N(Cc1ccc(OC)cc1)C1CC(=O)N(c2ccc(Cl)cc2)C1=O (stereo unspecified),7.7,6.3
CC1CCCN(C(=S)Nc2ccc3nc4n(c(=O)c3c2)CCCCC4)C1 (stereo unspecified),3.6,.
CC(C)CNC(=O)c1cccc(NC(=O)c2ccco2)c1,21.9*,-13.3
O=C(CSc1nc2ccccc2n1S(=O)(=O)c1ccccc1)N1CCCC1,18.4,.
COc1ccc(OCCCC(=O)NCCc2ccc(OC)c(OC)c2)cc1,6.6,.
CNc1nc(SCc2ccc(C)cc2)nc2c1CCCC2,56.9*,-4.4
Cn1c(CN2CCN(C(=O)c3ccc(F)cc3)CC2)nc2cc([N+](=O)[O-])ccc21,16.1,.
CC(=O)N1C(=O)c2cccc3cccc(c23)C(=O)N1C(C)=O,53.8*,0.9
Cc1cc(C)n2nc(-c3cccnc3)nc2n1,4.5,10.6
COc1ccc(C(=O)Cn2nnc(-c3ccccc3NC(=O)C3CCCCC3)n2)cc1,32.2*,9.8
Cc1nc(-c2coc3c(CN(C)C)c(O)ccc3c2=O)cs1,34.8*,.
CC1(C)Cc2c(c(-c3ccccc3Cl)[nH]c(=O)c2C#N)CO1,28.1*,8.1
CCOC(=O)N1CCN(S(=O)(=O)c2ccc(OCC(=O)OC)c(C)c2)CC1,2.6,-21.6
Cc1ccc(Nc2nnc(SCC(=O)Nc3cccnc3Cl)s2)cc1C,7.5,.
S=C(Nc1ccccc1)Nc1cc(Cl)ccc1Oc1ccccc1,32.9*,3.5

# Screening results as filed in PubChem BioAssay.
